Source: PubChem BioAssay
Shown are actives, neighbours in structure and some others; about 11% of the full set was active somewhere.
ALDH1A1 block – inhibitors of human aldehyde dehydrogenase 1A1; P00352; Purified ALDH1A1, NADH fluorescence, propionaldehyde substrate; Potency, µM (titrated, usually from 75.3 µM), inactives show top-dose activity, negative = inhibition, actives largely listed as inhibitors; actives 7.3% (n = 220,000); AID 1030;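 further: potency means the concentration at half of the fitted maximal effect; plate controls were no enzyme wells and a reference inhibitor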
Target sequence (P00352 whole entry, looked up): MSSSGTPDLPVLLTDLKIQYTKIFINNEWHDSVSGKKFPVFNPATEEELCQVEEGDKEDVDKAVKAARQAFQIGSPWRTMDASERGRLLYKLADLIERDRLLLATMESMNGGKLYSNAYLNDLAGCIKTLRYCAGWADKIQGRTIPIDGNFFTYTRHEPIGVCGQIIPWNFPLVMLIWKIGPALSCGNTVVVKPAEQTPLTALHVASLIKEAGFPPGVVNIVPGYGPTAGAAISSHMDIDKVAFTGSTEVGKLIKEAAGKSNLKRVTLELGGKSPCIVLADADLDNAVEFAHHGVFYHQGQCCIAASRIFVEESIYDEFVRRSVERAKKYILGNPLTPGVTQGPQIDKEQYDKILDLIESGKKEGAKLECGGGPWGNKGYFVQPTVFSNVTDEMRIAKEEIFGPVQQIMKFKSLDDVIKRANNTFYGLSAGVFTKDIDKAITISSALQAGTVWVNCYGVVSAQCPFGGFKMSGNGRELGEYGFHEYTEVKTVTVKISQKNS
HPGD inh – inhibitors of human 15-hydroxyprostaglandin dehydrogenase (HPGD) | P15428 | purified HPGD, NADH fluorescence kinetic, PGE2 substrate | Potency, µM, without a hit: at the top dose activity change, negative = inhibition, most hits filed as inhibitors | actives 4.3% (n = 150,000); further: potency means the concentration at half of the fitted maximal effect
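NADH formation kinetics: reaction with 30 uM PGE2 and 1 mM NAD+ (final), 20 nM enzyme, Tris-HCl pH 8 with Tween 20, after 15 min compound preincubation at room temperature. Fluorescence change, last versus first of five reads.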
PNC inhibitor – perinucleolar compartment assembly inhibition; PC3M PTB-GFP, PNC prevalence imaging, 16 h; stronger effect = lower value; activity change (PNC), negative = inhibition, % at 10 µM; actives 3.1% (n = 140,000); AID 2417;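 active means readout at or below -70, meaning at least 70% loss of cells showing the perinucleolar compartment, a nuclear body marking cancer cells; inconclusive means readout between -30 and a set limit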;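 further: plate controls were DMSO wells for no effect and camptothecin positive control wells for full effect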
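Compounds are pinned in duplicate onto adhered PC3M cells stably expressing GFP-tagged PTB and incubated 16 h at 37 C. Cells are then fixed, nuclei stained with Hoechst, and PNC-positive cells counted.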
Active calls of the source: *; u = inconclusive; x = not tested or not shown; [ ] = another dose, or the depositor's remark. Unless noted, the call rests on the fitted dose curve; in most records, active means well fitted inhibition curve with a large enough effect (not every such curve was filed as active); inconclusive means small, poorly fitted or top-dose-only effect, or another doubt; inactive means no such curve, though single readings can be large or run the other way. Unless noted, on the % scale 0 is the no-effect control and ±100 the full control effect.

SMILES | ALDH1A1 block | HPGD inh | PNC inhibitor
CC(C)=CCn1cnc2c1c(=O)n(C)c(=O)n2C | 3% | -3% | x
S=c1nc[nH]c2nc[nH]c12 | 7.9µM* | u | x
CC(NC(=O)c1ccc(N(C)C)cc1)c1ccc(F)cc1 (stereo unspecified) | 2% | x | x
O=C1CCN(S(=O)(=O)c2ccccc2)C2CCCCC12 (stereo unspecified) | u | -8% | -86*
CCN=C1S/C(=C\c2sccc2C)C(=O)N1CC | u | -18% | 30
O=C(NCc1ccco1)c1ccc2c(c1)C(=O)N(C1CCCCC1)C2=O | u | -4% | 21
COCCCN=CC1=C(O)CC(C)(C)CC1=O | 0% | -6% | 19
Cc1cc(C)nc(NS(=O)(=O)c2ccc(NC(=O)c3ccc(N4C(=O)CCC4=O)cc3)cc2)n1 | -2% | 0% | -102*
COCCn1c(C)cc(/C=C2\NC(=S)N(C)C2=O)c1C | 16µM* | 20µM* | u
CCOc1ccccc1N1C(=O)c2ccc(C(=O)Nc3cccnc3)cc2C1=O | -10% | -17% | 0
Cn1c(=O)c2c(nc(Cl)n2CC(=O)N2CCCCC2)n(C)c1=O | -11% | x | x
CCN(CC(=O)O)C(=O)c1cccnc1 | 7%[13.5 µM] | -4% | x
O=C(NC1CCCC1)C(c1cccnc1)N(C(=O)c1csnn1)C1CCCC1 (stereo unspecified) | u | 5% | 6
COc1ccc(C(=O)c2ccc([N+](=O)[O-])cc2Cl)cc1 | 3% | x | x
Cc1ccccc1-n1nnnc1SCC(=O)NCC1CCCO1 (stereo unspecified) | 5.6µM* | x | x
CC(C)CN1CC2(CCN(C(=O)c3cccc(F)c3)CC2)C1 | -5% | -12% | x
COc1ccc(-c2nc3c(c4c2C[C@H](c2ccccc2)OC4)CN(S(=O)(=O)c2ccc(Cl)c4nonc24)CC3)c(C)c1 | u | -3% | x
CCN(CC(=O)Nc1ccc(C)c(F)c1)CC(=O)NC(C)C | 3.2µM* | x | x
COC(=O)COc1ccc(S(=O)(=O)NCCC2=CCCCC2)cc1C | -6% | -1% | -11
CC(C)c1ccccc1NC(=O)COC(=O)c1ccc(Cl)c(S(=O)(=O)N2CCCCCC2)c1 | -12% | -12% | 24
O=C(Cn1cnc2ccccc2c1=O)N1CCc2ccccc2C1 | 2% | x | x
COc1ccc(-n2c(=O)c(-c3ccc(F)c(F)c3)nc3cncnc32)cc1 | 6% | x | x
O=C(Nc1cccc(Cl)c1)N(CCCN1CCOCC1)Cc1ccccc1F | -13% | -14% | 40
Cc1nn(-c2ccccc2Cl)c(Cl)c1/C=N/Nc1nc2ccccc2s1 | 6% | u | -83*
CC(=O)C(Cc1cccc(F)c1)(Cc1cccc(F)c1)C(C)=O | -1% | x | x
SMILES | ALDH1A1 block | HPGD inh | PNC inhibitor
COc1ccc(-c2cnc(SCC(=O)Nc3ccc4c(c3)OCO4)n2Cc2ccco2)cc1 | 11µM* | -17% | u
Cc1ccc(S(=O)(=O)N=Nc2c(O)[nH]c3cc(O)c(C(=O)O)cc23)cc1 | 7%[13.5 µM] | -8% | x
CCCCSc1nnc(CCCCCNC(=O)OC(C)(C)C)o1 | -5% | -23% | u
COc1ccc(NC(=O)C2CC2)cc1NS(=O)(=O)c1ccc(F)cc1 | 10% | -16% | -24
COc1ccc(NC(=S)NC(=O)c2ccc(Br)o2)cc1 | 11µM* | x | x
COc1ccccc1N(C)S(=O)(=O)c1ccc(C(=O)OCC(=O)N2CCC2)cc1 | -6% | x | x
O=C(CNC(=S)NC(=O)c1ccc(F)cc1)c1ccccc1 | u | -3% | 42
CC(C)C(=O)NNc1ccc(C(F)(F)F)cn1 | 8% | x | x
COc1ccc(NC(=S)N(CCCN2CCCCC2)Cc2cccs2)cc1 | u | -10% | -105*
CC(=O)N1CCc2ccc(NC(=O)c3c(-c4c(Cl)cccc4Cl)noc3C)cc21 | 3% | x | x
CCCCCCCCCCCCCCCCCCOC[C@@H](O)COP(=O)([O-])OCC[N+](C)(C)C | 5% | -5% | x
O=C(CCCNS(=O)(=O)c1ccc(Cl)c(Cl)c1)NCCc1ccccn1 | -2% | x | x
CCOc1ccc(C(C)NC(=O)Cc2ccccc2F)cc1OCC (stereo unspecified) | 8% | x | x
Nc1cc2c(cc1C(=O)c1cccc(Br)c1)OCCO2 | -42% | x | x
C=CCN1C(c2ccccc2)=CS/C1=C(/C#N)c1nnc(N2CCOCC2)n1-c1ccccc1 | 5.6µM* | -29% | -3
Cc1csc(=Nc2ccccc2)n1Cc1ccco1 | 15µM* | x | x
Cc1ccc(-n2nnnc2SCc2nc3sc(C)c(C)c3c(=O)[nH]2)cc1 | 0% | -5% | u
N#CCSc1ccsc1C(=O)Nc1ccc(F)cc1 | 7.1µM* | 32µM* | 26
Cc1cnc(CNc2cc(-c3ccccc3C)ncn2)cn1 | -4% | x | x
